# Screening data as filed in PubChem.
# NS1 function inh: qHTS Assay for Inhibitors of Influenza NS1 Protein Function. 270,000 compounds, 0.4% hits. Potency, µM (highest dose often 46.1 µM), for inactives: at the highest dose activity, positive = more growth. AID 2326, 2010; calls by dose curve; further: potency means the concentration at half of the fitted maximal effect; actives are rising curves; nearly all actives have a fitted effect of over 50% in size
#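 S. cerevisiae expressing influenza A NS1, grown in glucose, washed, then diluted 1:100 into pH 6.0 -URA galactose medium with 23 nl compound. Growth recovery read as OD600; NS1-free strain serves as control.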
# CHX counter: Cycloheximide Counterscreen for Small Molecule Inhibitors of Shiga Toxin; cell reporter, cycloheximide protein synthesis inhibition counterscreen; 300,000 compounds, 12% hits; AID 2314, 2010; max response, %; in the data active means max response mostly above about 13%, no sharp cut-off; inactive means mostly below about 14%; further: read at 38.3 µM for the half of the compounds with a filed dose; 0% is about no effect
# Pf growth 48h: Primary qHTS for delayed death inhibitors of the malarial parasite plastid, 48 hour incubation; P. falciparum luciferase growth in erythrocytes, 48 h; Potency, µM (top dose mostly 28.7 µM), without a hit: at the top dose activity change, negative = inhibition, actives largely listed as inhibitors; 310,000 compounds, 5.9% hits; AID 504832, 2011; further: potency means the concentration at half of the fitted maximal effect; on the % scale 0 is the no-effect control and ±100 the full control effect
#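 A one-generation exposure of luciferase-tagged malaria parasites in RPMI 1640/Albumax erythrocyte culture, 37 C and 5% CO2. Inhibition is inferred from decreased luminescence after adding detection reagent.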
# Shiga toxin inh: A qHTS for Small Molecule Inhibitors of Shiga Toxin; Vero cells, Shiga toxin protein synthesis inhibition reporter; inhibition, % at 38.7 µM; 290,000 compounds, 9.2% hits; in the data active means inhibition mostly above about 28%, no sharp cut-off; inactive means mostly below about 43%; further: 0% is about no effect
# Sm TGR block: qHTS Assay for the Inhibitors of Schistosoma Mansoni Peroxiredoxins | AID 485364, 2010 | Schistosoma mansoni thioredoxin glutathione reductase (TGR), Q962Y6 | 360,000 compounds, 3% hits | Potency, µM (top dose mostly 114 µM), inactives show at the highest dose activity change, negative = inhibition, most hits filed as inhibitors | purified TGR, DTNB reduction, TNB absorbance 405 nm; further: potency means the concentration at half of the fitted maximal effect; on the % scale 0 is the no-effect control and ±100 the full control effect; nearly all actives have a fitted effect of over 60% in size
#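 First, TGR (20 nM dispensed) and NADPH were mixed with compound. Second, a 15 min room-temperature incubation followed. Third, further NADPH and then DTNB were added to start the reaction. Finally, TNB absorbance was monitored kinetically.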
# Pf growth 96h: Primary qHTS for delayed death inhibitors of the malarial parasite plastid, 96 hour incubation; P. falciparum luciferase reporter growth, 96 h; 320,000 compounds, 6.9% hits; Potency, µM (doses to about 28.7 µM), inactives show at the highest dose activity change, negative = inhibition, hits mostly inhibitors; AID 504834, 2011; further: potency means the concentration at half of the fitted maximal effect; on the % scale 0 is the no-effect control and ±100 the full control effect
#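 Compounds incubated with erythrocytes infected by luciferase-expressing P. falciparum (2% hematocrit, 0.05% parasitemia final) for 96 hours, 37 C in 5% CO2. Growth inhibition scored as decreased luciferase luminescence.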
# Numbers without * were called inactive; ? = inconclusive; / = not tested or not shown; [ ] = another dose, or the depositor's remark. This is a sample that favours compounds with a hit; in the whole collection about 21% have one here. Unless noted, the call rests on the fitted dose curve; in most records, active means well fitted curve in the direction sought with a large enough effect; inconclusive means small, poorly fitted or top-dose-only effect, or another doubt; inactive means no such curve, though single readings can be large; an effect the other way counts as inactive or inconclusive.
SMILES,NS1 function inh,CHX counter,Pf growth 48h,Shiga toxin inh,Sm TGR block,Pf growth 96h
C=CCN(C(=O)c1cccc(S(=O)(=O)N2CCN(C)CC2)c1)c1nc(-c2ccccc2)cs1,6.7%,0.7,/,-10.5,-0.4%,?
COCCCn1[nH]c2c3c(ccc2c1=O)C(=O)c1ccccc1C3=O,-8.8%,34.0,11.7µM*,51.5,-18.1%,/
Cc1ccc(Cl)cc1N1CCN(C(=O)c2cccn2-c2nnc(N3CCCCC3)s2)CC1,/,/,/,/,8.8%,/
c1ccc(CN2C3=NCCCN3c3ccccc32)cc1,2.1%,-2.1,8.28µM*,-8.3,-10.9%,52.5%
O=c1oc2c(-c3ccc([N+](=O)[O-])cc3)cc(O)cc2s1,3.9%,14.8*,?,6.2,2.9%,?
CC1CCN(CCCNc2cc(NCCO)c([N+](=O)[O-])c3nonc23)CC1,2.3%,-5.0,2.5%[0.00184 µM],4.1,-3.1%,-10.0%
CCc1cccc(NC(=O)CN2c3ccccc3S(=O)(=O)c3ccccc32)c1,/,/,/,/,-4.4%,/
CCOC(=O)c1cc(-c2ccc(F)cc2)n(CCC(=O)Nc2nc3cc(C)c(C)cc3s2)c1C,/,/,/,/,10.1%,/
COc1ccccc1CNC(=O)c1cc2cccc3c2n1CC(C)S3 (stereo not drawn),/,/,/,/,-0.6%,/
CCCSC1=C(C#N)C(c2ccccc2OCC)CC(=O)N1 (stereo not drawn),-5.7%,-3.3,?,-13.1,2.4%,5.22µM*
CCOC(=O)CN1CC23C=CC(O2)C(C(=O)NCc2cccs2)C3C1=O (stereo not drawn),-6.7%,-2.8,/,-19.0,-5.5%,?
FC(F)(F)c1cccc(Cc2noc(CN3CCSCC3)n2)c1,3.3%,0.6,20.0%,-6.7,-10.6%,-12.4%
